Test [1] can be described thus: viability loss in pontine glioma line – cell-based, SU-DIPG-XXV, MIPE5.0, CellTiter-Glo, qHTS, dose response (AID 1347065).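 Note: cells exposed to compound for 48 hours before ATP readout.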 The following applies: CellTiter-Glo ATP luminescence. (In general: ATP-based viability assays read luminescence as a measure of living cells.)
Test [2] is described as follows: growth inhibition of DIPG glioma cells, dose response, cell-based, SU-DIPG-XIII, MIPE5.0, CellTiter-Glo, qHTS (AID 1347064; cut-off not given, nearly all actives have AC50 up to about 23 µM;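 for AC50: cells exposed to compound for 48 hours before the viability read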). As to conditions: SU-DIPG-XIII viability, CellTiter-Glo ATP luminescence.
A short description of test [3]: JHH-DIPG-1 glioma cell viability, MIPE5.0 library, CellTiter-Glo luminescence, qHTS (AID 1347067).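 Note: cells exposed to compound for 48 hours before readout.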 The following applies: JHH-DIPG-1 glioma viability, CellTiter-Glo ATP luminescence.
Test [4] can be described thus: modifiers of HSF1 nuclear foci, imaging, Selleck Cancer Library (AID 1347162; in the data active = plate-normalised HSF1 focus index below about 0.46). The following applies: human cells, at 10 µM; SSMD: measured here: HSF1 foci SSMD mean; cell count: measured here: cell number; plate-normalised HSF1 focus index: stronger effect = lower value.
Test [5] is described as follows: growth inhibition of DIPG glioma cells, dose response, cell-based, SU-DIPG-XIII, MIPE4.0, CellTiter-Glo, qHTS (AID 1347061; cut-off not given, nearly all actives have AC50 up to about 37 µM;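 note: cells exposed to compound for 48 hours before readout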). As to conditions: SU-DIPG-XIII viability, CellTiter-Glo ATP luminescence.
A short description of test [6]: SU-DIPG-XXV glioma cell viability, MIPE5.0 library, qHTS (AID 1347068; cut-off not given, nearly all actives have IC50 up to about 30 µM;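 for IC50: cells exposed to compound for 48 hours before viability readout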). In general terms: Quantitative high-throughput screening tests each substance at several concentrations.
Test [7] can be described thus: hESC survival regulators, cell-based (AID 493140; call rule not given here;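 note: cells exposed to compounds for four days before counting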). The following applies: human embryonic stem cell survival screen; stronger effect = higher value.

One may read the AC50 as the concentration at which the activity in the assay is half-maximal. A word on the IC50: it is the point on the concentration scale where inhibition reaches its midpoint.

SMILES strings stand for the structures. Results filed as inconclusive are left out. Activity calls are given as the source filed them. Unless noted, no cut-off is given here; in the data, nearly all actives have AC50 up to about 26 µM.

`O=C(O)c1ccc(-n2nc(-c3ccccc3O)nc2-c2ccccc2O)cc1`: the AC50 in test [1] is 20.9 µM (active).
Take `Cc1ccc(Nc2nccc(N(C)c3ccc4c(C)n(C)nc4c3)n2)cc1S(N)(=O)=O`: in test [2], the AC50 was 3.72 µM (active). Also, in test [1], the AC50 was 5.9 µM (active). Further, in test [3], the AC50 is 18.6 µM (active). In test [4], the SSMD came to 1.61, the cell count is 7340 and the plate-normalised HSF1 focus index is 1.1 (inactive).
`CCCCN(CCCC)CC(O)c1cc(Cl)cc2c1-c1ccc(Cl)cc1/C2=C/c1ccc(Cl)cc1` (centres undefined): the outcome in test [5] and in test [6] was inactive. Also, the AC50 in test [3] was 18.6 µM (active).
Take `CN1CCCN=C1/C=C/c1cccs1`: the survival in test [7] was 25.8 (inactive). Further, the call in test [1], in test [3] and in test [6] was inactive.
Take `COc1cc(Nc2c(C#N)cnc3cc(OCCCN4CCN(C)CC4)c(OC)cc23)c(Cl)cc1Cl`: in test [1], the AC50 is 13.2 µM (active). Besides, the AC50 in test [3] was 11.8 µM (active). Moreover, in test [4], the SSMD was -18.3, the cell count is 5030 and the plate-normalised HSF1 focus index is 0.345 (active).
On to `CC(C)(C)C(=O)OCOP(=O)(COCCn1cnc2c(N)ncnc21)OCOC(=O)C(C)(C)C`, for which the concentration at half-maximal activity (AC50) was 20.9 µM (active) in test [5], 18.6 µM (active) in test [2] and 20.9 µM (active) in test [1]. In addition, in test [6], the outcome was inactive.
As for `CN(c1nccc(=O)[nH]1)C1CCN(c2nc3ccccc3n2Cc2ccc(F)cc2)CC1`, the molecule was called inactive in test [5].
For the molecule `COc1cc(NCc2ccc3nc(N)nc(N)c3c2C)cc(OC)c1OC`, the AC50 in test [2] is 7.42 µM (active); in test [1] it was 2.95 µM (active); in test [3], 2.63 µM (active).
For `CCCCCCCCOc1ccccc1C(=O)Nc1ccc(C(=O)OCC[N+](C)(CC)CC)cc1`, the call in test [5] was inactive.
Regarding `CCCCCCOC(=O)NC(=N)c1ccc(NCc2nc3cc(C(=O)N(CCC(=O)OCC)c4ccccn4)ccc3n2C)cc1`, the outcome in test [6] was inactive.
For `O=C(O)c1c(Cl)c(Cl)c(Cl)c(Cl)c1-c1c2cc(I)c(=O)c(I)c-2oc2c(I)c(O)c(I)cc12`, the AC50 in test [5] was 16.6 µM (active); in test [2], 6.61 µM (active); in test [1], 3.32 µM (active); in test [3] it was 8.33 µM (active).
Take `CN1C[C@H]2c3ccccc3Oc3ccc(Cl)cc3[C@@H]2C1`: the result in test [5] was inactive.
As for `C[C@@H]1C[C@H]2[C@@H]3CCC4=CC(=O)C=C[C@]4(C)[C@@]3(Cl)[C@@H](O)C[C@]2(C)[C@@]1(OC(=O)c1ccco1)C(=O)CCl`, in test [7], the survival was 4.67 (inactive). Moreover, the AC50 in test [1] is 29.5 µM (active). In addition, the molecule was classed as inactive in test [6].
For the molecule `COC(=O)C1=C(C)NC(C)=C(C(=O)OCCN2CCN(C(c3ccccc3)c3ccccc3)CC2)C1c1cccc([N+](=O)[O-])c1` (centres undefined), the values for the concentration at half-maximal activity (AC50) in test [2], in test [1] and in test [3] were 8.33 µM (active), 5.9 µM (active) and 13.2 µM (active), respectively. For the same molecule, the IC50 in test [6] is 8.33 µM (active).
Take `NC(=O)Cc1cccc(C(=O)c2ccccc2)c1N`: the outcome in test [5] was inactive.
Same read-out and setting: the result for `O[C@@H](CNC[C@H](O)[C@H]1CCc2cc(F)ccc2O1)[C@@H]1CCc2cc(F)ccc2O1` reads “inactive”.
For `Cc1c(C)c2c(c(C)c1O)CCC(C)(COc1ccc(CC3SC(=O)NC3=O)cc1)O2` (centres undefined), the outcome in test [2], in test [3] and in test [6] was inactive.
On to `Clc1cccc(C(c2ccc3nc[nH]c3c2)n2ccnc2)c1` (centres undefined), for which the call in test [2], in test [1], in test [3] and in test [6] was inactive.
With `COC(=O)N[C@H](C(=O)N[C@@H](Cc1ccccc1)[C@@H](O)CN(Cc1ccc(-c2ccccn2)cc1)NC(=O)[C@@H](NC(=O)OC)C(C)(C)C)C(C)(C)C`, the outcome in test [5] was inactive.
Consider `CC(=O)O[C@@]12CO[C@@H]1C[C@H](O)[C@@]1(C)C(=O)[C@H](O)C3=C(C)[C@@H](OC(=O)[C@H](O)[C@@H](NC(=O)OC(C)(C)C)c4ccccc4)C[C@@](O)([C@@H](OC(=O)c4ccccc4)[C@H]21)C3(C)C`, for which the molecule was called inactive in test [2], in test [3] and in test [6]. The AC50 in test [1] was 0.00209 µM (active).
As for `COc1cccc(N(C)C(=S)Oc2ccc3c(c2)CCCC3)n1`, the result in test [5] was inactive.
Consider `CCCS(=O)c1ccc2nc(NC(=O)OC)[nH]c2c1` (centres undefined), for which the AC50 in test [1] is 23.5 µM (active). Moreover, the result in test [3] and in test [6] was inactive.

These data come from PubChem BioAssay.
